Experiments:
Test in all cases: DAPPL (digital affinity profiling via proximity ligation, sequencing); 10 mM Tris-HCl pH 7.5, 50 mM NaCl, 1 mM DTT, 4% glycerol, room temperature, 30 min; GST-TFs on glutathione beads, 16-mer random dsDNA library, 0.1% formaldehyde crosslink after washing; high values mean tight binding
[1] = target: T1, FEV (Homo sapiens, UniProt Q99581 1-238); conditions: protein: recombinant; tags: N-terminal GST; dsDNA, one strand shown
T1 sequence: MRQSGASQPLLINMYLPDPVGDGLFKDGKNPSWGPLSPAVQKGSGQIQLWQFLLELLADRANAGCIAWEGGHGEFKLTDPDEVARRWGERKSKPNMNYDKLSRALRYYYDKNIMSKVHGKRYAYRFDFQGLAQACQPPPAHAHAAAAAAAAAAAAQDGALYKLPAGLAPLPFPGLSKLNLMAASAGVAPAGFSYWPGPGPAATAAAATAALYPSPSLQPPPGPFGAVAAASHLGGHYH
Procedure, shortened: (§1)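 The binding signal reported is, for every hexamer, its read frequency for a factor over its read frequency for the tag-only sample. Reads came from pools of yeast-expressed, GST-fused human transcription factors on glutathione beads, barcoded with DNA and mixed with that sample, which were incubated with 200 nmole of a random double-stranded 16-mer DNA library in Tris/NaCl/DTT/glycerol buffer at room temperature for 30 min. After washing, the pools were crosslinked with 0.1% formaldehyde, proximity-ligated with BsaI/T4 ligase for 1 h at 37 °C, PCR-amplified and sequenced on an Illumina NextSeq500.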

[2] = target: ETV5 (Homo sapiens, UniProt P41161 1-510); conditions: protein: recombinant; tags: N-terminal GST; dsDNA, one strand shown
Chain of ETV5 (P41161 whole entry): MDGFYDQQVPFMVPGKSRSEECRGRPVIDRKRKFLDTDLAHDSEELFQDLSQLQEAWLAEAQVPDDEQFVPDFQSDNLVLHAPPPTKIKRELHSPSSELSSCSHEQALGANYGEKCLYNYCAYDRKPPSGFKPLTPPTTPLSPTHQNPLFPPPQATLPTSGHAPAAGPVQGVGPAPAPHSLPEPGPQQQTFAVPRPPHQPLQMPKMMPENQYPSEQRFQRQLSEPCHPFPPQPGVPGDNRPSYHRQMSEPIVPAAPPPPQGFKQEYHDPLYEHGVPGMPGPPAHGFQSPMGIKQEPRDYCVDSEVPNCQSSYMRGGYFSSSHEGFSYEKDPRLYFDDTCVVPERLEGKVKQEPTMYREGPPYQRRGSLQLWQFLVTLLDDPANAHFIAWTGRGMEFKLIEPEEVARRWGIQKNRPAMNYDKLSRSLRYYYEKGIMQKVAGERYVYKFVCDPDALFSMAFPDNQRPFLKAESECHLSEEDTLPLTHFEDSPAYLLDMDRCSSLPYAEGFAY
Procedure, shortened: as §1

[3] = target: HSF1 (Homo sapiens, UniProt Q00613 1-529); conditions: protein: recombinant; tags: N-terminal GST; chain copies: 3; dsDNA, one strand shown
Chain of HSF1 (Q00613 whole entry): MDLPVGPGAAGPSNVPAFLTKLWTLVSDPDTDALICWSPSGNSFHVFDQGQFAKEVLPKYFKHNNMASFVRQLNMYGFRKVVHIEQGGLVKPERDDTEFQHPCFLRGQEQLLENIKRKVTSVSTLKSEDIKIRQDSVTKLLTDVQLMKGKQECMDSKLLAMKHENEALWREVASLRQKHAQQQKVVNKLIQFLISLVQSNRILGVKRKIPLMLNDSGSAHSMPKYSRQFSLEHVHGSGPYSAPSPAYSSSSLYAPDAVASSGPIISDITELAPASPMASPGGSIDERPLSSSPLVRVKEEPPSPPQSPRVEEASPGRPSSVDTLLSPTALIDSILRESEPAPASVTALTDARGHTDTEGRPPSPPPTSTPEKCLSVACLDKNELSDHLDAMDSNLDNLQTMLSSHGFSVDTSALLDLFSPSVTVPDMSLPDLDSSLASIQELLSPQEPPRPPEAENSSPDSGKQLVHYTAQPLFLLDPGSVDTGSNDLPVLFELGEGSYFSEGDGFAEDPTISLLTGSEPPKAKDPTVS
Procedure, shortened: as §1

[4] = target: T2, SPIC (Homo sapiens, UniProt Q8N5J4 1-248); conditions: protein: recombinant; tags: N-terminal GST; dsDNA, one strand shown
T2 sequence: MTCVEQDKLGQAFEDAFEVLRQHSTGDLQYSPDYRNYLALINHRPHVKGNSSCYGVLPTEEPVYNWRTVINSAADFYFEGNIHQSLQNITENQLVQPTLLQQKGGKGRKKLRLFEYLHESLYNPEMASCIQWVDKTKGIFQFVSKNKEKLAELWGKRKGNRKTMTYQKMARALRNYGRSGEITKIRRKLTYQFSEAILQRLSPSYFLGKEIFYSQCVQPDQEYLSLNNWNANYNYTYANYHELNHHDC
Procedure, shortened: as §1

[5] = target: ELF4 (Homo sapiens, UniProt Q99607 1-663); conditions: protein: recombinant; tags: N-terminal GST; dsDNA, one strand shown
Chain of ELF4 (Q99607 whole entry): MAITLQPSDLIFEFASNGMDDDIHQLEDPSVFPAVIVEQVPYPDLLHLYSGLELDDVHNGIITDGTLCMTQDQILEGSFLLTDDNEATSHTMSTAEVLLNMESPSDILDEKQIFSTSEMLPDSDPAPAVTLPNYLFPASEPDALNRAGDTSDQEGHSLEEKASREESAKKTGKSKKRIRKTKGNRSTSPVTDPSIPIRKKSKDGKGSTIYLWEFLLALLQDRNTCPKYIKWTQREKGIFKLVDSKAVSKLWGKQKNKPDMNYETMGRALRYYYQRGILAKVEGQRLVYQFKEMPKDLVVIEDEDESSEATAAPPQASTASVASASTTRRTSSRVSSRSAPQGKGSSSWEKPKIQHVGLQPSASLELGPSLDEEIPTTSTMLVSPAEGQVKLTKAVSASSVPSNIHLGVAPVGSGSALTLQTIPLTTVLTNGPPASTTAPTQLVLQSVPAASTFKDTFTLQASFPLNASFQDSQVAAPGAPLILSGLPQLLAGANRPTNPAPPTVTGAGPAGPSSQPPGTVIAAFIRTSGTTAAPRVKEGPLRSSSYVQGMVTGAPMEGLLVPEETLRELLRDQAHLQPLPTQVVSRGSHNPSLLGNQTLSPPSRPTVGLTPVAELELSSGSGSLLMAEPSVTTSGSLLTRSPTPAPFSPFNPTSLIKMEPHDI
Procedure, shortened: as §1

[6] = target: T3, ELK4 (Homo sapiens, UniProt P28324-2 1-405); conditions: protein: recombinant; tags: N-terminal GST; dsDNA, one strand shown
T3 sequence: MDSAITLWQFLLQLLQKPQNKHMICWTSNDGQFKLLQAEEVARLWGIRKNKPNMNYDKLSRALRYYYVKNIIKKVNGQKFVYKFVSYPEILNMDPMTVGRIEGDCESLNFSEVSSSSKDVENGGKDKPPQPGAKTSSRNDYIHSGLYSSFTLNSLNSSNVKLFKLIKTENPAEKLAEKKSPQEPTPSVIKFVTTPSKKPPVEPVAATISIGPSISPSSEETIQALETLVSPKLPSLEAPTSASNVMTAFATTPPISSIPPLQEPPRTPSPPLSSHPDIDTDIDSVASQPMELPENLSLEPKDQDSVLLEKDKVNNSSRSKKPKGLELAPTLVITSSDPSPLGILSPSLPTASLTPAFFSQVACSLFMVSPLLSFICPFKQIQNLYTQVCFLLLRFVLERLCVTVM
Procedure, shortened: as §1

[7] = target: T4, ETV2 (Homo sapiens, UniProt O00321 1-342); conditions: protein: recombinant; tags: N-terminal GST; dsDNA, one strand shown
T4 sequence: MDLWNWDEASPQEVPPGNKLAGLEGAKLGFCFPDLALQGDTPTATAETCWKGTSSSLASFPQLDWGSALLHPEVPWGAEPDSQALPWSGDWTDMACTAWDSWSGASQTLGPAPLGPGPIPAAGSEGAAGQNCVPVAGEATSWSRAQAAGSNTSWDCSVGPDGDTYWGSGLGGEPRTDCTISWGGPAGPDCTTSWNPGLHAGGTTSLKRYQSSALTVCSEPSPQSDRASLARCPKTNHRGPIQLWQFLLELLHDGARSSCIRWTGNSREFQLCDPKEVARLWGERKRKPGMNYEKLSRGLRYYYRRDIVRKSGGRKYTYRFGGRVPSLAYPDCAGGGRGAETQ
Procedure, shortened: as §1

[8] = target: T5, ELF3 (Homo sapiens, UniProt P78545 1-371); conditions: protein: recombinant; tags: N-terminal GST; dsDNA, one strand shown
T5 sequence: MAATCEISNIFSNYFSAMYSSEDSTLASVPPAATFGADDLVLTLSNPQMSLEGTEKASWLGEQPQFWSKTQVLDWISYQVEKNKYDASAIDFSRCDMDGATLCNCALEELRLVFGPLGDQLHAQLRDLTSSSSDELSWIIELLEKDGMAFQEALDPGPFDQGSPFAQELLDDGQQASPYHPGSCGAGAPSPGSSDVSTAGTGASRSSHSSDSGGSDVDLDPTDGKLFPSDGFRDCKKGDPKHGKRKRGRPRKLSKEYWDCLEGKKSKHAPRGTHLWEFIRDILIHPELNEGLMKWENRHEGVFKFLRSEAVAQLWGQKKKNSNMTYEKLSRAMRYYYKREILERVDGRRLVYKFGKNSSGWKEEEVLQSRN
Procedure, shortened: as §1

[9] = target: ETV1 (Homo sapiens, UniProt P50549 1-477); conditions: protein: recombinant; tags: N-terminal GST; dsDNA, one strand shown
Chain of ETV1 (P50549 whole entry): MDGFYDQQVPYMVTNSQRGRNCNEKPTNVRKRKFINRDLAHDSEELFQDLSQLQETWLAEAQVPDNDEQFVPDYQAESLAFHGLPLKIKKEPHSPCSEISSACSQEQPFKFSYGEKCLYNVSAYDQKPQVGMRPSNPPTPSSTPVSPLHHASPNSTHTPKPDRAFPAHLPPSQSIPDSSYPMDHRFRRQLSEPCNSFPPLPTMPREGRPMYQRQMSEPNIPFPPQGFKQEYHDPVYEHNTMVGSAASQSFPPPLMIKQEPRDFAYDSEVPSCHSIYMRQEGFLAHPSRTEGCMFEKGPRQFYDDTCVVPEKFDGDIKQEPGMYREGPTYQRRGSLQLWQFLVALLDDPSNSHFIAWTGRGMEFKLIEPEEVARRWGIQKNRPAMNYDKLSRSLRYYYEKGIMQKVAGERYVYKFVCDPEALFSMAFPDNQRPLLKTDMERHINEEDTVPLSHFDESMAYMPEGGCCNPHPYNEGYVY
Procedure, shortened: as §1

[10] = target: T6, ERF (Homo sapiens, UniProt P50548 1-548); conditions: protein: recombinant; tags: N-terminal GST; dsDNA, one strand shown
T6 sequence: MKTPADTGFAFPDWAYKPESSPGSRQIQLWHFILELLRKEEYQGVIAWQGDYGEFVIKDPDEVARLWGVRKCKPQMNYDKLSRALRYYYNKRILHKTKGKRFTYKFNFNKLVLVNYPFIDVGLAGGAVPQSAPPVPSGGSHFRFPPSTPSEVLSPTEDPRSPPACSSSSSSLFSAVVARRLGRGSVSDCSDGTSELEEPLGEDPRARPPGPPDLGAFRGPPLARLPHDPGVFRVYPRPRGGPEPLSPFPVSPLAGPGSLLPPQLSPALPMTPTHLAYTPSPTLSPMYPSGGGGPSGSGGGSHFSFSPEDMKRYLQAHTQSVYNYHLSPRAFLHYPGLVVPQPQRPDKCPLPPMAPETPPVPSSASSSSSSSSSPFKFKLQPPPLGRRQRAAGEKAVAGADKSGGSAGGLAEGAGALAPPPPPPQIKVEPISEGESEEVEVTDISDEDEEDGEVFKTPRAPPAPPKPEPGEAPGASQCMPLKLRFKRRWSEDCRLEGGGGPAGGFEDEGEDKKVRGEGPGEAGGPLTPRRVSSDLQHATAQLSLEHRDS
Procedure, shortened: as §1

[11] = target: T7, ETV3L (Homo sapiens, UniProt Q6ZN32 1-361); conditions: protein: recombinant; tags: N-terminal GST; dsDNA, one strand shown
T7 sequence: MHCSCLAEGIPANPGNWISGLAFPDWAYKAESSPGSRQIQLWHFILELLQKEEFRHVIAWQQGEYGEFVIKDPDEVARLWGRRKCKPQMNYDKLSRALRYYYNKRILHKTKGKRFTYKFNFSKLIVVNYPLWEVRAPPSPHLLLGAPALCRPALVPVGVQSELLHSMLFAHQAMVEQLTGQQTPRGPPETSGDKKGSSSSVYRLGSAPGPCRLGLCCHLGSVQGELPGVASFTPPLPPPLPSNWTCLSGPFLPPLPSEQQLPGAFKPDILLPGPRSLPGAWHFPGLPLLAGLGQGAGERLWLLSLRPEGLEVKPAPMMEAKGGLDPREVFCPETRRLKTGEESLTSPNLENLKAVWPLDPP
Procedure, shortened: as §1

[12] = target: T8, ETS2 (Homo sapiens, UniProt P15036 1-469); conditions: protein: recombinant; tags: N-terminal GST; dsDNA, one strand shown
T8 sequence: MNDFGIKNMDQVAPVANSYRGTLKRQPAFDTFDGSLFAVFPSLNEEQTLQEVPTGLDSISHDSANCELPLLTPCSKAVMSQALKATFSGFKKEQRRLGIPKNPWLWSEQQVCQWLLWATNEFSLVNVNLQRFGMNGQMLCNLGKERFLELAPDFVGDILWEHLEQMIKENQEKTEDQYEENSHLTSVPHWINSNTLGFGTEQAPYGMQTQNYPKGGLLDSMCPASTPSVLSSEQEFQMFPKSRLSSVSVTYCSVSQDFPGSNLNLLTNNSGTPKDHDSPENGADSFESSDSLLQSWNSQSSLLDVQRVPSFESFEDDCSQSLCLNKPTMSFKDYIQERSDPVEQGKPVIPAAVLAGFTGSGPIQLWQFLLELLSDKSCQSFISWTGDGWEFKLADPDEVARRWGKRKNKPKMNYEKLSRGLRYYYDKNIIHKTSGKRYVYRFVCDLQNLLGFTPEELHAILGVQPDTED
Procedure, shortened: as §1

[13] = target: T9, SPDEF (Homo sapiens, UniProt O95238 1-335); conditions: protein: recombinant; tags: N-terminal GST; dsDNA, one strand shown
T9 sequence: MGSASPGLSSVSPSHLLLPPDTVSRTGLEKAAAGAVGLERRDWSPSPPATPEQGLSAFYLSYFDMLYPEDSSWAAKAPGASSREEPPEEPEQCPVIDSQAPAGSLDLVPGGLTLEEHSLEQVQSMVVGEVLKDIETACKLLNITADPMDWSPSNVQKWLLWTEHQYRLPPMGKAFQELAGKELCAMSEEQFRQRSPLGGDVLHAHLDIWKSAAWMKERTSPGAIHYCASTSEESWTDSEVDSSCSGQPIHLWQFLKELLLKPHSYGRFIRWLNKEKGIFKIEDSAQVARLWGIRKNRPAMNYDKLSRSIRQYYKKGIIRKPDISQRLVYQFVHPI
Procedure, shortened: as §1

[14] = target: T10, ETV7 (Homo sapiens, UniProt Q9Y603 1-341); conditions: protein: recombinant; tags: N-terminal GST; dsDNA, one strand shown
T10 sequence: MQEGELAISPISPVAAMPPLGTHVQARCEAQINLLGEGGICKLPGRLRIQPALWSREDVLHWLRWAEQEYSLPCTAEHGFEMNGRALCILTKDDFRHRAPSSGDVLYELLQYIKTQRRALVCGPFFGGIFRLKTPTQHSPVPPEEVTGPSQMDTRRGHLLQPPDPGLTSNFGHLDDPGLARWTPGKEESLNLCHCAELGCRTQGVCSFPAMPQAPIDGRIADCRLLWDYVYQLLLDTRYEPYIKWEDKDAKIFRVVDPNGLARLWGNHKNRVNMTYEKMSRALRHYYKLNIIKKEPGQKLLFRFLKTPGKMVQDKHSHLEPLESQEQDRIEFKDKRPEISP
Procedure, shortened: as §1

[15] = target: T11, ELF5 (Homo sapiens, UniProt Q9UKW6-2 1-255); conditions: protein: recombinant; tags: N-terminal GST; dsDNA, one strand shown
T11 sequence: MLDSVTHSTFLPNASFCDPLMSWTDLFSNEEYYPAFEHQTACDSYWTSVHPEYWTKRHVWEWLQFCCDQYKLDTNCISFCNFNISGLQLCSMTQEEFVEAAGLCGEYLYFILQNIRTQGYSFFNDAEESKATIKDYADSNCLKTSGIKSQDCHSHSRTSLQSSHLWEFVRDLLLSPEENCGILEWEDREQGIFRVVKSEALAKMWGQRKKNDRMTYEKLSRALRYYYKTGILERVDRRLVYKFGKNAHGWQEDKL
Procedure, shortened: as §1

[16] = target: T12, ETV3 (Homo sapiens, UniProt P41162-2 1-143); conditions: protein: recombinant; tags: N-terminal GST; dsDNA, one strand shown
T12 sequence: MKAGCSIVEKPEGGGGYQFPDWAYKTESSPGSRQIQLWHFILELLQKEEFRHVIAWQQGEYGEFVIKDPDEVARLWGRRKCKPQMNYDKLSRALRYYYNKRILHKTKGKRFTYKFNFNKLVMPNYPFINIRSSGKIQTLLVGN
Procedure, shortened: as §1

[17] = target: ETV6 (Homo sapiens, UniProt P41212 1-452); conditions: protein: recombinant; tags: N-terminal GST; dsDNA, one strand shown
Chain of ETV6 (P41212 whole entry): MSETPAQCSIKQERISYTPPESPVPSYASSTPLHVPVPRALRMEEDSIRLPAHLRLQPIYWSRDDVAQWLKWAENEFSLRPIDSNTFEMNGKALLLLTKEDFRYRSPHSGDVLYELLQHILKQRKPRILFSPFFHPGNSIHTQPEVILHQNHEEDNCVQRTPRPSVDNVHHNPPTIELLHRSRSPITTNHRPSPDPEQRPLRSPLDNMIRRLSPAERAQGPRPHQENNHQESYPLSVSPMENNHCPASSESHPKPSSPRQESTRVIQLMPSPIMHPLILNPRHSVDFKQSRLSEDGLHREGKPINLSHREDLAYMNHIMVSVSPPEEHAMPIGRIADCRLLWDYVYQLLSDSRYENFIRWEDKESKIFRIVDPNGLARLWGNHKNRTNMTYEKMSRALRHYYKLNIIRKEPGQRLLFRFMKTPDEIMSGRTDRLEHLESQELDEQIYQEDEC
Procedure, shortened: as §1

CGTCCC
binding signal [1]: 1.34 fold enrichment (6-mer frequency, TF over GST control) | binding signal [2]: 1.3 fold enrichment (6-mer frequency, TF over GST control) | binding signal [3]: 1.08 fold enrichment (6-mer frequency, TF over GST control) | binding signal [4]: 1.38 fold enrichment (6-mer frequency, TF over GST control) | binding signal [5]: 1.27 fold enrichment (6-mer frequency, TF over GST control) | binding signal [6]: 1.39 fold enrichment (6-mer frequency, TF over GST control) | binding signal [7]: 1.12 fold enrichment (6-mer frequency, TF over GST control) | binding signal [8]: 1.45 fold enrichment (6-mer frequency, TF over GST control) | binding signal [9]: 1.34 fold enrichment (6-mer frequency, TF over GST control) | binding signal [10]: 1.35 fold enrichment (6-mer frequency, TF over GST control) | binding signal [11]: 1.3 fold enrichment (6-mer frequency, TF over GST control) | binding signal [12]: 1.38 fold enrichment (6-mer frequency, TF over GST control) | binding signal [13]: 1.35 fold enrichment (6-mer frequency, TF over GST control) | binding signal [14]: 1.22 fold enrichment (6-mer frequency, TF over GST control) | binding signal [15]: 1.31 fold enrichment (6-mer frequency, TF over GST control) | binding signal [16]: 1.41 fold enrichment (6-mer frequency, TF over GST control) | binding signal [17]: 1.32 fold enrichment (6-mer frequency, TF over GST control)

ATGTGC
binding signal [1]: 1.16 fold enrichment (6-mer frequency, TF over GST control) | binding signal [2]: 1.16 fold enrichment (6-mer frequency, TF over GST control) | binding signal [3]: 1.02 fold enrichment (6-mer frequency, TF over GST control) | binding signal [4]: 1.17 fold enrichment (6-mer frequency, TF over GST control) | binding signal [5]: 1.17 fold enrichment (6-mer frequency, TF over GST control) | binding signal [6]: 1.21 fold enrichment (6-mer frequency, TF over GST control) | binding signal [7]: 1.11 fold enrichment (6-mer frequency, TF over GST control) | binding signal [8]: 1.1 fold enrichment (6-mer frequency, TF over GST control) | binding signal [9]: 1.05 fold enrichment (6-mer frequency, TF over GST control) | binding signal [10]: 1.15 fold enrichment (6-mer frequency, TF over GST control) | binding signal [11]: 1.11 fold enrichment (6-mer frequency, TF over GST control) | binding signal [12]: 1.1 fold enrichment (6-mer frequency, TF over GST control) | binding signal [13]: 1.23 fold enrichment (6-mer frequency, TF over GST control) | binding signal [14]: 1.03 fold enrichment (6-mer frequency, TF over GST control) | binding signal [15]: 1.09 fold enrichment (6-mer frequency, TF over GST control) | binding signal [16]: 1.15 fold enrichment (6-mer frequency, TF over GST control) | binding signal [17]: 1.1 fold enrichment (6-mer frequency, TF over GST control)
